PubChem BioAssay AID1159580 (chemical genetic matrix, 2015)
“And” between values parts separate entries of the source, which are not always exact repeats. Equal values may be shown once. In all, about 5,500 compounds went through this assay and about 2,000 (36%) were called active. Inconclusive results (about 18%) are left out. No stated cut-off is given here; in the data, active means normalized growth mostly below about 0.91 (no sharp cut-off); inconclusive means no clear call, values can overlap the other calls; inactive means mostly above about 0.92. Some of the results follow.

Test: chemical genetic growth profiling, strain panel (AID 1159580);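 further: tested at 20 µM; growth read once vehicle control cultures reached saturation at 30 °C; 1 = growth at the plate median or of vehicle wells; lower values mean less growth of the strain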
Details: S. cerevisiae deletion strains, growth OD

Measured: normalized growth

Nc1ccc(S(=O)(=O)Nc2ncccn2)cc1
inactive: locus YAL013W, strain DEP1, hits give low values 0.982 | locus YAL021C, strain ccr4, hits give low values 0.968 | locus YAL026C, strain drs2, hits give low values 0.986 | locus YAL030W, strain snc1, hits give low values 0.994 | locus YBL061C, strain skt5, hits give low values 0.985 | locus YBR009C, strain hhf1, hits give low values 0.986 | locus YBR021W, strain FUR4, hits give low values 0.992 | locus YBR023C, strain chs3, hits give low values 0.993 | locus YBR171W, strain sec66, hits give low values 0.973 | locus YBR229C, strain ROT2, hits give low values 0.96 | locus YBR231C, strain swc5, hits give low values 1.02 | locus YBR279W, strain paf1, hits give low values 0.995 | locus YCL011C, strain gbp2, hits give low values 0.957 | locus YCL016C, strain dcc1, hits give low values 1.01 | locus YCL029C, strain bik1, hits give low values 0.991 | locus YCL069W, strain vba3, hits give low values 0.954 | locus YCR088W, strain abp1, hits give low values 0.976 | locus YDL005C, strain med2, hits give low values 0.985 | locus YDL035C, strain GPR1, hits give low values 0.979 | locus YDL040C, strain nat1, hits give low values 0.971 | locus YDL074C, strain BRE1, hits give low values 0.969 | locus YDL101C, strain DUN1, hits give low values 0.981 | locus YDL134C, strain PPH21, hits give low values 0.999 | locus YDL185W, strain tfp1, hits give low values 0.988 | locus YDL192W, strain arf1, hits give low values 1 | locus YDR001C, strain nth1, hits give low values 0.965 | locus YDR069C, strain doa4, hits give low values 0.97 | locus YDR101C, strain arx1, hits give low values 1.01 | locus YDR137W, strain rgp1, hits give low values 0.964 | locus YDR150W, strain NUM1, hits give low values 0.985 | locus YDR159W, strain sac3, hits give low values 0.955 | locus YDR162C, strain NBP2, hits give low values 0.996 | locus YDR195W, strain ref2 0.956 | locus YDR297W, strain sur2, hits give low values 0.975 | locus YDR318W, strain mcm21, hits give low values 1 | locus YDR334W, strain swr1, hits give low values 0.935 | locus YDR335W, strain msn5, hits give low values 0.988 | locus YDR388W, hits give low values 0.994 | locus YDR392W, strain spt3, hits give low values 1 | locus YDR502C, strain sam2, hits give low values 1.01 | locus YEL003W, strain gim4, hits give low values 0.991 | locus YEL037C, strain rad23, hits give low values 0.967 | locus YEL061C, strain CIN8 (second series), hits give low values 0.967 | locus YEL061C, strain CIN8, hits give low values 0.988 | locus YER015W, strain faa2, hits give low values 0.994 | locus YER016W, strain bim1, hits give low values 0.968 | locus YER110C, hits give low values 0.968 | locus YER111C, strain swi4, hits give low values 1 | locus YER155C, strain BEM2 (second series), hits give low values 0.989 | locus YER155C, strain BEM2, hits give low values 0.991 | locus YER167W, strain BCK2, hits give low values 0.99 | locus YFR010W, strain ubp6, hits give low values 0.941 | locus YGL078C, strain dbp3, hits give low values 1 | locus YGL086W, strain mad1, hits give low values 0.997 | locus YGL167C, strain pmr1, hits give low values 0.976 | locus YGL173C, strain kem1, hits give low values 0.994 | locus YGL227W, strain vid30, hits give low values 0.995 | locus YGL240W, strain doc1, hits give low values 0.986 | locus YGL248W, strain PDE1, hits give low values 0.978 | locus YGL253W, strain hxk2, hits give low values 0.923 | locus YGR078C, strain PAC10, hits give low values 0.986 | locus YGR135W, strain pre9, hits give low values 0.997 | locus YGR252W, strain gcn5, hits give low values 0.957 | locus YHR013C, strain ard1, hits give low values 0.984 | locus YHR027C, strain rpn1, hits give low values 0.988 | locus YHR030C, strain SLT2, hits give low values 0.999 and 0.97 | locus YHR079C, strain IRE1 (second series), hits give low values 1 | locus YHR079C, strain IRE1, hits give low values 0.979 | locus YHR094C, strain hxt1, hits give low values 0.994 | locus YHR129C, strain ARP1, hits give low values 0.987 | locus YHR142W, strain chs7, hits give low values 0.984 | locus YHR200W, strain rpn10, hits give low values 0.992 | locus YIL066C, strain RNR3, hits give low values 0.984 | locus YIL073C, strain SPO22, hits give low values 1.02 | locus YIL125W, strain kgd1, hits give low values 0.995 | locus YIR030C, strain dcg1, hits give low values 0.997 | locus YJL092W, strain hpr5, hits give low values 0.974 | locus YJL095W, strain BCK1 (second series), hits give low values 0.995 | locus YJL095W, strain BCK1, hits give low values 0.994 and 0.979 | locus YJL115W, strain asf1, hits give low values 0.97 | locus YJL129C, strain trk1, hits give low values 0.984 | locus YJL134W, strain LCB3, hits give low values 0.993 | locus YJL154C, strain vps35, hits give low values 0.969 | locus YJL164C, strain tpk1, hits give low values 0.992 | locus YJL166W, strain qcr8, hits give low values 0.936 | locus YJL168C, strain set2, hits give low values 0.992 | locus YJL187C, strain SWE1 (second series), hits give low values 0.986 | locus YJL187C, strain SWE1, hits give low values 0.974 | locus YJR043C, strain POL32, hits give low values 1.01
